# In PubChem BioAssay (Tox21):
# Results filed as inconclusive are left out. A call without a number means that no potency is given here. Values without a mark were called inactive. Activity calls are given as the source filed them. Unless noted, the call rests on the fitted dose curve; in most records, active means well fitted curve in the direction sought with a large enough effect in the repeat runs; inconclusive means weak or mixed curves; inactive means no such curve, though single readings can be large; an effect the other way counts as inactive or inconclusive.
# What was measured:
# [1] = molecular target: Peroxisome proliferator-activated receptor delta (Homo sapiens) (UniProt Q03181); assay: qHTS assay to identify small molecule agonists of the peroxisome proliferator-activated receptor delta (PPARd) signaling pathway (AID 743212; calls by dose curve)
# Summary of the method: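 Cells expressing a UAS-driven beta-lactamase reporter (PPARd-bla HEK293H) were given test compounds after a 5 h settle and kept at 37 C. Reporter activity was then measured as FRET fluorescence using LiveBLAzer B/G substrate.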
# [2] = qHTS assay to identify small molecule antagonists of the peroxisome proliferator-activated receptor delta (PPARd) signaling pathway - cell viability counter screen (AID 743213); further: nearly all actives have a fitted effect of over 50% in size
# Summary of the method: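 In this counter screen, HEK293H cells carrying a UAS-beta-lactamase reporter are co-treated with test compounds and 300 nM L165041 (final) for 17 h at 37 C; cell viability is quantified by CellTiter-Glo luminescence.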
# [3] = molecular target: Peroxisome proliferator-activated receptor delta (Homo sapiens) (UniProt Q03181); assay: qHTS assay to identify small molecule antagonists of the peroxisome proliferator-activated receptor delta (PPARd) signaling pathway (AID 743215; active means well fitted inhibition curve with a large enough effect in the signal ratio in the repeat runs, not every such curve was filed as active; the % refers to the signal ratio;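 further: cells stimulated with agonist L165041 at 300 nM final during compound exposure; series mostly up to about 62 µM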)
# Summary of the method: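 Screen format: qHTS, antagonist mode. HEK293H PPARd-bla cells received compound and 300 nM L165041 (final), 17 h, 37 C. Beta-lactamase detected via FRET substrate fluorescence, 2 h, room temperature.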
# [4] = qHTS assay to identify small molecule agonists of the farnesoid-X-receptor (FXR) signaling pathway - cell viability counter screen (AID 743218); further: nearly all actives have a fitted effect of over 45% in size; further: potency means the concentration at half of the fitted maximal effect
# Summary of the method: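 Same-well cytotoxicity check on FXR-UAS-bla HEK 293T cells: 5 h attachment, 16 h compound at 37 C, CellTiter-Glo luminescence read at room temperature after 30 min.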
# [5] = molecular target: Vitamin D3 receptor (Homo sapiens) (UniProt P11473); assay: qHTS assay to identify small molecule agonists of the vitamin D receptor (VDR) signaling pathway (AID 743222; calls by dose curve)
# Summary of the method: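 Using LiveBLAzer B/G FRET detection, agonism was scored in VDR-bla cells exposed overnight (16 h, 37C) to DMSO-dissolved compounds; substrate incubation was 2 h at room temperature.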
# [6] = molecular target: Vitamin D3 receptor (Homo sapiens) (UniProt P11473); assay: qHTS assay to identify small molecule antagonists of the vitamin D receptor (VDR) signaling pathway (AID 743223; active means well fitted inhibition curve with a large enough effect in the signal ratio in the repeat runs, not every such curve was filed as active; the % refers to the signal ratio)
# Summary of the method: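 Reporter line VDR-bla; stimulus 1alpha,25-(OH)2 vitamin D3, 3 nM final; compound co-addition, 16 h 37C/5% CO2; LiveBLAzer B/G substrate 2 h RT; fluorescence intensity.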
# [7] = qHTS assay to identify small molecule agonists of the vitamin D receptor (VDR) signaling pathway - cell viability counter screen (AID 743224); further: series mostly up to about 63 µM; nearly all actives have a fitted effect of over 50% in size
# Summary of the method: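 Counter screen for cytotoxicity: VDR-bla cells at 2,000 cells/well, 16 h compound exposure, then CellTiter-Glo luminescence after the beta-lactamase measurement.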
# [8] = molecular target: Bile acid receptor (Homo sapiens) (UniProt Q96RI1); assay: qHTS assay to identify small molecule antagonists of the farnesoid-X-receptor (FXR) signaling pathway (AID 743217; active means well fitted inhibition curve with a large enough effect in the signal ratio in the repeat runs, not every such curve was filed as active; the % refers to the signal ratio)
# Summary of the method: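 Quantitative HTS, beta-lactamase reporter format: FXR-UAS-bla HEK 293T cells co-treated 16 h at 37 °C with compounds and 50 uM final chenodeoxycholic acid, then read by B/G FRET fluorescence.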
# [9] = qHTS assay to identify small molecule antagonists of the farnesoid-X-receptor (FXR) signaling pathway - cell viability counter screen (AID 743221; active means well fitted cell-killing curve with a large enough effect in the repeat runs, not every such curve was filed as active; further: nearly all actives have a fitted effect of over 50% in size)
# Summary of the method: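 After a 5 h settling period, FXR-bla HEK 293T cells receive compound and chenodeoxycholic acid (50 uM final) and incubate 16 h at 37 C; CellTiter-Glo luminescence, read after 30 min at room temperature, reports cell viability.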
# [10] = molecular target: Bile acid receptor (Homo sapiens) (UniProt Q96RI1); assay: qHTS assay to identify small molecule agonists of the farnesoid-X-receptor (FXR) signaling pathway (AID 743220; active means well fitted activation curve with a large enough effect in the signal ratio in the repeat runs, not every such curve was filed as active; the % refers to the signal ratio)
# Summary of the method: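 FXR-UAS-bla HEK 293T cells carrying a UAS-driven beta-lactamase reporter were plated for 5 h at 37C/5% CO2, then exposed to DMSO-dissolved Tox21 10K compounds for 16 h at 37C. A LiveBLAzer B/G FRET substrate was loaded for 2 h at room temperature before fluorescence reading.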
# Chain of Vitamin D3 receptor (Homo sapiens) (P11473 whole entry, looked up): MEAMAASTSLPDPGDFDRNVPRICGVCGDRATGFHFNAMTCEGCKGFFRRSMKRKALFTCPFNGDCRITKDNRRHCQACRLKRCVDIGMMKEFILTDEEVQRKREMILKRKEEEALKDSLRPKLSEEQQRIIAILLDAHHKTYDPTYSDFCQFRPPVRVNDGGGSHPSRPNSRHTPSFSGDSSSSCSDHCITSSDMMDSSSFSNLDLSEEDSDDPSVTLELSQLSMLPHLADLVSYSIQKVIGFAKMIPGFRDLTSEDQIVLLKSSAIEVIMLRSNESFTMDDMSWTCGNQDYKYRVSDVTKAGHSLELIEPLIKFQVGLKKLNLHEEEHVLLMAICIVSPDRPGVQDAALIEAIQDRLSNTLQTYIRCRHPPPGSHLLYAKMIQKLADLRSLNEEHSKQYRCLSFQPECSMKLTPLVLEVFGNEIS
# Chain of Peroxisome proliferator-activated receptor delta (Homo sapiens) (Q03181 whole entry, looked up): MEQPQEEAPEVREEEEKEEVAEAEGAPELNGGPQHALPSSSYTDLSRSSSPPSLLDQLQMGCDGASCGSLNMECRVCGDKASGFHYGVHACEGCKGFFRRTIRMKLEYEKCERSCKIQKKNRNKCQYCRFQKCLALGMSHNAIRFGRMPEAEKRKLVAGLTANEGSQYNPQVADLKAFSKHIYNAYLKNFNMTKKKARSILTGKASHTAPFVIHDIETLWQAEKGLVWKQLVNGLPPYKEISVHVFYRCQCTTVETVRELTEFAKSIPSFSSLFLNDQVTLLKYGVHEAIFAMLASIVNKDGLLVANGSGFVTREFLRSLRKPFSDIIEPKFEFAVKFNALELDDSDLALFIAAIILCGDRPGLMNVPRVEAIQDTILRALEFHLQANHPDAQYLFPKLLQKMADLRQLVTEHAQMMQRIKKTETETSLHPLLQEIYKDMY
# Chain of Bile acid receptor (Homo sapiens) (Q96RI1 whole entry, looked up): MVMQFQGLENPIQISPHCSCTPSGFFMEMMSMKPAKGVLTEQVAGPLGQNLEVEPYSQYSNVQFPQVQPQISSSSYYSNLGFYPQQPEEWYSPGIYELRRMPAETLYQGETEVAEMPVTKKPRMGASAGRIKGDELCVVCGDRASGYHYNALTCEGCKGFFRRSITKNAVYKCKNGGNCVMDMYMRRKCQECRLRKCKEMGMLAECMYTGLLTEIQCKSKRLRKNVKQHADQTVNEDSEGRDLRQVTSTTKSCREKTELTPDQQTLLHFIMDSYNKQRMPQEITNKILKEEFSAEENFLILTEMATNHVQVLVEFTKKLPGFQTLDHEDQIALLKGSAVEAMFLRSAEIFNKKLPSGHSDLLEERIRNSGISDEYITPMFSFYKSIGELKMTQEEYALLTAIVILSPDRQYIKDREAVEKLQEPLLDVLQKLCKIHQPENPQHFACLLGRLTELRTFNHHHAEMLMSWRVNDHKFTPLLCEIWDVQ
smiles,measurement,setting,value
O=S(=O)(O)CCO,outcome,[1],inactive
same,outcome,[2],inactive
same,outcome,[3],inactive
same,Potency,[4],inactive
same,outcome,[5],inactive
same,outcome,[6],inactive
same,outcome,[7],inactive
Cc1ccccc1N1CCN(CCc2nnc3n2CCCC3)CC1,outcome,[1],inactive
same,outcome,[2],inactive
same,outcome,[3],inactive
same,outcome,[8],inactive
same,outcome,[9],inactive
same,outcome,[5],inactive
same,outcome,[6],inactive
same,outcome,[7],inactive
CCCCCCCCCCCCCCCCCCN(C)C,outcome,[1],inactive
same,outcome,[2],inactive
same,outcome,[3],inactive
same,Potency,[4],inactive
same,outcome,[9],inactive
same,outcome,[5],inactive
same,outcome,[7],inactive
Nc1nc(=O)n([C@@H]2O[C@H](CO)[C@@H](O)[C@@H]2F)cc1I,outcome,[1],inactive
same,outcome,[2],inactive
same,outcome,[3],inactive
same,Potency,[4],inactive
same,outcome,[9],inactive
same,outcome,[7],inactive
CCCCCCCCC(=O)OCC,outcome,[1],inactive
same,outcome,[2],inactive
same,outcome,[3],inactive
same,Potency,[4],inactive
same,outcome,[9],inactive
same,outcome,[5],inactive
same,outcome,[7],inactive
C1=CCC(c2ccccc2)CC1 (centres undefined),outcome,[1],inactive
same,outcome,[2],inactive
same,outcome,[3],inactive
same,Potency,[4],inactive
same,outcome,[9],inactive
same,outcome,[5],inactive
same,outcome,[6],inactive
same,outcome,[7],inactive
C[C@H]1O[C@H](O[C@H]2[C@H](O)[C@@H](O)[C@@H](O[C@H]3[C@H](O)[C@@H](O)[C@H](O)O[C@@H]3CO)O[C@@H]2CO)[C@H](O)[C@@H](O)[C@@H]1N[C@H]1C=C(CO)[C@@H](O)[C@H](O)[C@H]1O,outcome,[1],inactive
same,outcome,[2],inactive
same,outcome,[3],inactive
same,Potency,[4],inactive
same,outcome,[5],inactive
same,outcome,[6],inactive
same,outcome,[7],inactive
Cc1cccc(C(=O)O)c1[N+](=O)[O-],outcome,[1],inactive
same,outcome,[2],inactive
same,outcome,[3],inactive
same,Potency,[4],inactive
same,outcome,[9],inactive
same,outcome,[5],inactive
same,outcome,[7],inactive
CCNC(=O)/C=C/c1cccc(Br)c1,outcome,[1],inactive
same,outcome,[2],inactive
same,outcome,[3],inactive
same,Potency,[4],inactive
same,outcome,[9],inactive
same,outcome,[5],inactive
same,outcome,[6],inactive
same,outcome,[7],inactive
COC(OC)C(C)c1ccccc1 (centres undefined),outcome,[1],inactive
same,outcome,[2],inactive
same,outcome,[3],inactive
same,Potency,[4],inactive
same,outcome,[9],inactive
same,outcome,[6],inactive
O=c1[nH]c(=O)c2[nH]c(=O)[nH]c2[nH]1,activation,[1],2.22% [at 13.2 µM]
same,"viability change, negative = cytotoxic",[2],-1.61% [at 13.7 µM]
same,"ratio activity, negative = inhibition",[3],-0.0973% [at 13.7 µM]
same,"viability change, negative = cytotoxic",[4],18.5% [at 13.2 µM]
same,"activity change, negative = cytotoxicity",[9],0.395% [at 13.2 µM]
same,"activity change, negative = cytotoxicity",[7],-0.867% [at 13.2 µM]
CCCCC(=O)N(C)C,outcome,[1],inactive
same,outcome,[2],inactive
same,outcome,[3],inactive
same,Potency,[4],inactive
same,outcome,[9],inactive
same,outcome,[5],inactive
same,outcome,[6],inactive
same,outcome,[7],inactive
O=C(/C=C/c1ccccc1)NCCO,outcome,[1],inactive
same,outcome,[2],inactive
same,outcome,[3],inactive
same,Potency,[4],inactive
same,outcome,[9],inactive
same,outcome,[5],inactive
same,outcome,[6],inactive
same,outcome,[7],inactive
Cc1nc2ccccc2c(=O)o1,outcome,[1],inactive
same,outcome,[2],inactive
same,outcome,[3],inactive
same,Potency,[4],inactive
same,outcome,[7],inactive
CC(C)C(=O)Nc1cccc(C(F)(F)F)c1,outcome,[1],inactive
same,outcome,[2],inactive
same,outcome,[3],inactive
same,Potency,[4],inactive
same,outcome,[9],inactive
same,outcome,[5],inactive
same,outcome,[7],inactive
Cc1ccccc1C(=O)N1CC/C(=N\OS(=O)(=O)O)c2ccc(Cl)cc21,outcome,[1],inactive
same,outcome,[2],inactive
same,outcome,[3],inactive
same,Potency,[4],inactive
same,outcome,[9],inactive
same,outcome,[5],inactive
same,outcome,[7],inactive
CC(=O)N(CC(O)CO)c1c(I)c(C(=O)NCC(O)CO)c(I)c(C(=O)NCC(O)CO)c1I (centres undefined),outcome,[1],inactive
same,outcome,[2],inactive
same,outcome,[3],inactive
same,Potency,[4],inactive
same,outcome,[9],inactive
same,outcome,[5],inactive
same,outcome,[7],inactive
CC(C)CCO,outcome,[1],inactive
same,outcome,[2],inactive
same,outcome,[3],inactive
same,Potency,[4],inactive
same,outcome,[9],inactive
same,outcome,[5],inactive
same,outcome,[7],inactive
CCCCOC(=O)C(C)OC(=O)CCC (centres undefined),outcome,[1],inactive
same,outcome,[2],inactive
same,outcome,[3],inactive
same,Potency,[4],inactive
same,outcome,[9],inactive
same,outcome,[5],inactive
same,outcome,[7],inactive
CC(C)CCCC(C)CC=O (centres undefined),outcome,[1],inactive
same,outcome,[2],inactive
same,Potency,[4],inactive
same,outcome,[9],inactive
same,outcome,[7],inactive
CCCCCCCCCCCCCCCC(=O)NCCO,outcome,[1],inactive
same,outcome,[2],inactive
same,outcome,[8],inactive
same,Potency,[4],inactive
same,outcome,[10],inactive
same,outcome,[9],inactive
same,outcome,[5],inactive
same,outcome,[6],inactive
same,outcome,[7],inactive
CCCCCC1Nc2cc(C(F)(F)F)c(S(N)(=O)=O)cc2S(=O)(=O)N1 (centres undefined),outcome,[1],inactive
same,outcome,[2],inactive
same,outcome,[3],inactive
same,outcome,[9],inactive
same,outcome,[5],inactive
same,outcome,[6],inactive
same,outcome,[7],inactive
CCCOC(=O)CCCCC(=O)OCCC,outcome,[1],inactive
same,outcome,[2],inactive
same,Potency,[4],inactive
same,outcome,[9],inactive
same,outcome,[5],inactive
same,outcome,[7],inactive
CCN(CC)C(=O)C1CN2CCc3cc(OC)c(OC)cc3C2CC1OC(C)=O (centres undefined),outcome,[1],inactive
same,outcome,[3],inactive
same,outcome,[8],inactive
same,Potency,[4],237 nM (active)
same,outcome,[10],inactive
same,outcome,[9],inactive
same,outcome,[7],inactive
CCC(CO)CO,outcome,[1],inactive
same,outcome,[2],inactive
same,outcome,[3],inactive
same,outcome,[9],inactive
same,outcome,[5],inactive
same,outcome,[7],inactive
CC1=NN(c2ccc(S(=O)(=O)O)cc2)C(=O)C1N=Nc1ccccc1 (centres undefined),outcome,[1],inactive
same,outcome,[2],inactive
same,outcome,[3],inactive
same,outcome,[9],inactive
same,outcome,[5],inactive
same,outcome,[7],inactive
O=C(O)c1ccccc1C(=O)Nc1ccc(S(=O)(=O)Nc2nccs2)cc1,outcome,[1],inactive
same,outcome,[2],inactive
same,outcome,[3],inactive
same,outcome,[9],inactive
same,outcome,[5],inactive
same,outcome,[6],inactive
same,outcome,[7],inactive
NC(=O)C1(N2CCCCC2)CCN(CCCC(=O)c2ccc(F)cc2)CC1,outcome,[1],inactive
same,outcome,[2],inactive
same,outcome,[3],inactive
same,outcome,[9],inactive
same,outcome,[5],inactive
same,outcome,[7],inactive
C=C[C@@H](C)CCC=C(C)C,outcome,[1],inactive
same,outcome,[2],inactive
same,outcome,[3],inactive
same,outcome,[9],inactive
same,outcome,[5],inactive
same,outcome,[7],inactive
Cc1nc2n(c(=O)c1CCN1CCC(C(=O)c3ccc(F)cc3)CC1)CCS2,outcome,[1],inactive
same,outcome,[3],inactive
same,outcome,[8],inactive
same,Potency,[4],inactive
same,outcome,[10],inactive
same,outcome,[9],inactive
same,outcome,[5],inactive
same,outcome,[6],inactive
same,outcome,[7],inactive
C=CC(C)(O)CC/C=C(\C)CC (centres undefined),outcome,[1],inactive
same,outcome,[2],inactive
same,outcome,[3],inactive
same,outcome,[9],inactive
same,outcome,[5],inactive
same,outcome,[6],inactive
same,outcome,[7],inactive
